Here are results for 15 compounds from PubChem BioAssay AID933 (National Center for Advancing Translational Sciences (NCATS), 2009).

Values joined by “and” are separate entries in the source; they are usually repeats but may differ in a detail not shown here. Equal values may be shown once. Results filed as inconclusive are left out. Values without a mark were called inactive. Active and inactive are the calls of the source. Calls follow the shape of the dose curve; as a rule, active = well fitted activation curve with a large enough effect in the signal ratio, with a control signal flat; inconclusive = small, poorly fitted or top-dose-only effect, or a change in a side signal; inactive = flat fitted curve, though single readings scatter; the % refers to the signal ratio.
Potency is read from the fitted curve at half-maximal effect.

Sequence of Thyrotropin receptor (Homo sapiens) (P16473 whole entry, looked up): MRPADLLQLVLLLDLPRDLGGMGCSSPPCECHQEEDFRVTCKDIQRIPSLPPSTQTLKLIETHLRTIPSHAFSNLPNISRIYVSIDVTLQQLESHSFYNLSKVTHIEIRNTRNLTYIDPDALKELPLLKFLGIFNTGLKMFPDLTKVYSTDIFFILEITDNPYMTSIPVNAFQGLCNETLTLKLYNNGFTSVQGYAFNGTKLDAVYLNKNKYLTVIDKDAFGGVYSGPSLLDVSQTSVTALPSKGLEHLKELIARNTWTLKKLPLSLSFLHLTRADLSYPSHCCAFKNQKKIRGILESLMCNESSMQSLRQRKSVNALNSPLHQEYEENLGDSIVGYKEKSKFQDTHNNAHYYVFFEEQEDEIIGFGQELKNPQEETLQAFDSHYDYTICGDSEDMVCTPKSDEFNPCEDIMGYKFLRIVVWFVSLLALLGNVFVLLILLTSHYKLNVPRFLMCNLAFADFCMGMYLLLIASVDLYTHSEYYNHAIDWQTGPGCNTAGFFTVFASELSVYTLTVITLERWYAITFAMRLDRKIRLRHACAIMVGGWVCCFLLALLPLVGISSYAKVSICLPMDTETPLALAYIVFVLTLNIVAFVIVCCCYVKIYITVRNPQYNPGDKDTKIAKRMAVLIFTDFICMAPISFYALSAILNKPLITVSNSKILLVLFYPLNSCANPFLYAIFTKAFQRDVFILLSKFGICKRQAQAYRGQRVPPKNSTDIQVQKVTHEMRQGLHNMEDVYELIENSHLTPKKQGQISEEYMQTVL

The target in the test is Thyrotropin receptor (Homo sapiens) (UniProt P16473). As to the kind of experiment: Secondary Concentration-Response Assay for Agonists of the Thyroid Stimulating Hormone Receptor: HTRF Activity Detection.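 As to activation: HEK 293 cells stably expressing human TSHR with RO 20-1724 phosphodiesterase inhibitor; % of control where 0% means no effect.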 The settings on record: HEK293-TSHR cells, cAMP HTRF ratio, 30 min; series mostly up to 91.7 µM; activation: at the top concentration. The method in brief:
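Orthogonal confirmation in a separate TSHR-transfected HEK 293 line: cells in medium with 10 % FCS and 100 uM RO 20-1724 got compound for 30 min at room temperature. cAMP was measured by HTRF (d2-cAMP/anti-cAMP antibody), 615/660 nm emission.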
As for `COc1cc(C2Nc3ccccc3C(=O)N2Cc2ccccc2)ccc1OCc1ccc(NC(C)=O)cc1` (stereo not given), the “activation” value was 8.19%. In the case of `Cc1cc(=O)[nH]c(SCCOc2ccc3c(c2)CCC3)n1`, the activation is 0.323% [at 0.00035 µM]. On the same count and under the same terms, with `COc1ccc(C2Nc3ccccc3C(=O)N2c2ccccc2F)cc1COc1ccc(NC(C)=O)cc1` (stereo not given) the figure was 11.4%; with `COc1ccc(CN(Cc2ccccc2)S(=O)(=O)c2ccccc2)cc1COc1ccc(NC(C)=O)cc1`, 12.9%. Still for that read-out and setting: with `O=C(COC(=O)C12CC3CC(CC(O)(C3)C1)C2)NCc1ccco1` the figure was 2.65%. Take `CCCCN1C(=O)c2ccccc2NC1c1ccc(OC)c(COc2ccc(NC(C)=O)cc2)c1` (stereo not given): the Potency is 20 µM (active). As to `N#Cc1ccc(C(=O)N(Cc2ccco2)Cc2cccs2)cc1`, the “activation” value was 4.24%.

In the case of `COc1ccc(C(=O)N(Cc2ccccc2)Cc2ccc(OC)c(COc3ccc(NC(C)=O)cc3)c2)cc1`, the Potency was 12.6 µM (active). As for `COc1ccc(C2Nc3ccccc3C(=O)N2Cc2ccccc2)cc1COc1ccc(NC(C)=O)cc1` (stereo not given), the Potency is 7.08 µM (active) and 3.55 µM (active).

For `COc1cccc(OCc2cc(C3Nc4ccccc4C(=O)N3Cc3ccccc3)ccc2OC)c1` (stereo not given), the “activation” value was 1.17%. In the case of `CCOC(=O)COc1ccccc1C1Nc2ccccc2C(=O)N1c1cccc(Cl)c1` (stereo not given), the “activation” value was 4.3%. In the case of `COc1ccc(CN(Cc2ccccc2)C(=O)c2ccc(OC)cc2O)cc1`, the Potency is 31.6 µM (active).

Consider `O=C1c2ccccc2NC(c2cc(Br)c3c(c2)OCO3)N1Cc1ccco1` (stereo not given), for which the “activation” value was 12.2%. With `O=c1c2ccccc2nc(-c2ccccc2O)n1Cc1ccccc1`, the “activation” value was 4.17%. For the compound `COc1ccc(C(=O)N(Cc2cccs2)Cc2cccs2)c(O)c1`, the Potency is 15.8 µM (active).
